# ATXN2 expr inh: inhibitors of ATXN2 expression; HEK-293 ATXN2-luciferase reporter, luminescence, 24 h; Potency, µM (top dose mostly 57 µM), inactives show top-dose activity change, negative = inhibition, most hits filed as inhibitors; 360,000 compounds, 0.72% hits; further: on the % scale 0 is the no-effect control and ±100 the full control effect; nearly all actives have a fitted effect of over 55% in size
#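 qHTS (up to 57 uM final) was run with 24 h compound exposure of reporter cells at 37 °C. Each well was multiplexed: SteadyGlo luminescence measured ATXN2-luciferase expression after a fluorogenic Gly-Phe-AFC viability readout (25 uM final).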
# HepG2 tox: kills HepG2 cells in TGF-b inhibitor counter-screen; HepG2 CAGA-GFP viability, ATP luminescence, 18 h; Potency, µM (series often up to 46.1 µM), inactives show at the highest dose activity change, negative = cytotoxicity, actives largely listed as cytotoxic; 410,000 compounds, 0.76% hits; AID 588856
#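 HepG2 CAGA-GFP cells (1000/well, DMEM with 1% FBS) received compound, then TGF-beta at 500 pg/mL final, and were incubated 18 hours at 37 degrees C. Viability was read by CellTiter-Glo luminescence. Media-only wells were set as complete cell-killing and DMSO as no toxicity.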
# HT1080-NT tox: kills 2HG-producing HT-1080-NT fibrosarcoma cells; HT-1080-NT fibrosarcoma viability, CellTiter-Glo ATP luminescence, 48 h; 360,000 compounds, 1.6% hits; AID 686970; Potency, µM (doses to about 46.1 µM), inactives show at the top dose activity, negative = less viability, hits mostly cytotoxic;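 further: NT is the 2HG producing partner of a matched IDH1 knockdown line; 0% = DMSO-treated cells and -100% = media-only wells without cells; nearly all actives have a fitted effect of over 55% in size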
#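 HT-1080-NT fibrosarcoma cells (2HG-overproducing), 750 cells/well in RPMI with 5% FBS, dosed after 2 h and incubated 48 h at 37C. CellTiter-Glo luminescence normalized to DMSO and no-cell wells; concentration-response curves fitted and classed.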
# HT1080 IDH1KD tx: kills HT-1080 cells with IDH1 knockdown; HT-1080 IDH1 knockdown viability, ATP luminescence, 48 h; Potency, µM (titrated, usually from 46.1 µM), for the others: at the highest dose activity, negative = toxicity, usual class: cytotoxic; 360,000 compounds, 2% hits; AID 686971;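 further: 0% = DMSO wells and -100% = cell-free medium wells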
#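 Using the IDH1-knockdown HT-1080 line run in the same batch and compound series as the NT line, viability after 48 h at 37 °C was determined by CellTiter-Glo luminescence and expressed as % activity.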
# TGFb SMAD3 inh: blocks TGF-b signaling; HepG2 CAGA-GFP TGF-b/SMAD3 reporter, GFP fluorescence, 18 h; TGF-beta stimulated, 500 pg/mL final; Potency, µM (top dose mostly 46.1 µM), for inactives: top-dose activity, negative = inhibition, hits mostly inhibitors; 410,000 compounds, 1.2% hits; AID 588855; further: on the % scale 0 is the no-effect control and ±100 the full control effect; nearly all actives have a fitted effect of over 65% in size
#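 Inhibition was scored as loss of TGF-beta-induced (500 pg/mL final, 18 hours, 37 degrees C) GFP in HEPG2 cells carrying a CAGA-GFP reporter, in DMEM with 1% FBS. Well GFP was summed per cell; Activity was normalised to unstimulated and stimulated DMSO wells, then concentration-response fitting.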
# S2 tox: viability counter-screen for ATXN expression inhibitors. S2 cells (HEK-293 line with an ATXN2-luciferase reporter) viability, CellTiter-Fluor protease fluorescence, 24 h. 400,000 compounds, 0.49% hits. Potency, µM (doses to about 56.7 µM), actives largely listed as cytotoxic; further: nearly all actives have a fitted effect of over 40% in size
# Active calls of the source: *; i = inactive; ? = inconclusive; nt = not tested or not shown; [ ] = another dose, or the depositor's remark. A selection: hits, their analogues and other compounds. The true share with any hit is near 3.8%. The call rests on the fitted dose curve; in most records, active means well fitted curve in the direction sought with a large enough effect; inconclusive means small, poorly fitted or top-dose-only effect, or another doubt; inactive means no such curve, though single readings can be large; an effect the other way counts as inactive or inconclusive. Potency means the concentration at half of the fitted maximal effect.
SMILES,ATXN2 expr inh,HepG2 tox,HT1080-NT tox,HT1080 IDH1KD tx,TGFb SMAD3 inh,S2 tox
Cc1cc(Nc2nc(N[C@@H](C)c3ccc(F)cc3)c(C#N)cc2F)n[nH]1,24µM*,nt,nt,nt,nt,nt
O=C(C=Cc1ccc(O)cc1)c1ccc(O)cc1O,39%,nt,nt,nt,nt,nt
CN1CCc2c(sc3c2C(=O)NC(c2ccco2)N3)C1 (stereo unspecified),15%,1%,1%,-5%,-2%,i
COCCn1c(C)cc(C(=O)CSc2nnc3ccccn23)c1C,7.1µM*,-24%,-2%,-11%,-1%,i
COC(=O)c1ccc(Nc2nc(-c3ccc(C)cc3)nc3ccccc23)cc1,9%,-17%,nt,nt,0%,i
C=CCNc1nc(NCc2ccc(N(C)C)cc2)c2sc(-c3ccccc3)cc2n1,-8%,13µM*,?,?,?,?
CCCCNc1c(-c2ccc(OC)c(SC(C)CC)c2)nc2cnccn12 (stereo unspecified),?,-77%,-8%,0%,?,nt
CC(=O)Nc1csc2ccccc12,nt,12%,-3%,-4%,4%,i
O=C(CN(c1ccc(Cl)c(C(F)(F)F)c1)S(=O)(=O)c1ccccc1)Nc1cccnc1,?,-14%,nt,nt,11µM*,?
C[C@@H]1CN(Cc2ccc3c(c2)CN(Cc2cccn2-c2ccccn2)CCO3)C[C@H](C)O1,nt,nt,nt,nt,nt,i
COc1cc(=O)n2c(c1C(=O)NCc1ccco1)CCN(Cc1cccc(C(F)(F)F)c1)CC2,nt,nt,nt,nt,nt,i
CCCC(=O)NC(c1ccc2c(c1)OCO2)c1cc(Cl)c2cccnc2c1O (stereo unspecified),8.9µM*,-7%,8.2µM*,3.7µM*,?,i
COc1ccccc1-c1nnc2sc(-c3ccc(N(C)C)cc3)nn12,-17%,-20%,0.92µM*,0.52µM*,?,?
CC(C)Nc1nc(Cl)nc(N(C#N)CN2C(=O)c3ccccc3C2=O)n1,?,-11%,?,18µM*,0%,?
N#CC1c2ccccc2C=CN1C(=O)N(c1ccccc1)c1ccccc1 (stereo unspecified),?,11µM*,?,?,8.9µM*,?
CCOc1ccc(OCc2ccc(C(=O)N/N=C(\C)c3ccccn3)cc2)cc1,2.8µM*,-4%,?,?,-23%,?
COc1ccc(/C=C/c2nc(C#N)c(N3CCC(C(N)=O)CC3)o2)cc1OC,nt,-35%,nt,nt,-1%,nt
O=C(NCC(=O)N1CC=C(c2ccccc2)CC1)c1ccc(OC(F)F)cc1,nt,-2%,?,-16%,-3%,i
COc1ccc(NC(=O)CC2C(=O)N(c3ccc(C)cc3)C(=O)N2Cc2cccnc2)cc1 (stereo unspecified),nt,0%,nt,nt,1%,nt
CCOc1ccc(NC(=O)CCSc2nc(-c3ccc4c(c3)OCO4)cc(C(F)(F)F)n2)cc1,2%,-26%,nt,nt,3%,?
O=C(Nc1ccc(Cl)c(C(F)(F)F)c1)C1CCN(S(=O)(=O)c2cccc3nonc23)CC1,-4%,-29%,nt,nt,?,i
Cn1cc(CN2CCCC(CO)(Cc3ccccc3)C2)c2ccccc21 (stereo unspecified),0%[11.3 µM],1%,?,?,18%,i
CCC1=Nc2cc(C(=O)NC3CCC(C)CC3)ccc2Sc2ccc(C)cc21 (stereo unspecified),9%,-30%,nt,nt,?,?
COc1ccc(C(=O)NCc2nc(-c3ccccc3NC(=O)c3cc(C)oc3C)oc2C)cc1F,nt,nt,nt,nt,nt,i
CCc1cccc(C)c1NC(=O)Cn1ccn(-c2cccc(OC)c2)c(=O)c1=O,nt,2%,nt,nt,-5%,nt
SMILES,ATXN2 expr inh,HepG2 tox,HT1080-NT tox,HT1080 IDH1KD tx,TGFb SMAD3 inh,S2 tox
CC(CNC(=O)c1cnn(-c2ccc(F)cc2)c1-n1cccc1)c1ccccc1 (stereo unspecified),-27%,-9%,nt,nt,10µM*,i
COc1ccc(-n2c(C)cc(C(=O)CN3C(=O)c4ccccc4C3=O)c2C)cc1,8%,21%,-21%,-2%,28%,i
CCc1nc2ccc(C(=O)NCc3ccc(N(C)C)cc3)cc2nc1CC,nt,2%,nt,nt,15%,nt
CCc1[nH]nc2c1C(c1ccsc1)C(C#N)=C(N)O2 (stereo unspecified),-11%,-5%,1%,7%,2%,i
CC(=O)c1nnn(-c2ccc(C)cc2Cl)c1C,nt,3%,nt,nt,-13%,nt
O=C1Nc2cc(C(=O)NCCN3CCCCCC3)ccc2S/C1=C/c1ccccc1F,nt,8.9µM*,?,?,10µM*,?
O=C(NCc1cccnc1)[C@@H]1CC=C[C@@H]2CCN(Cc3ccc(Cl)c(Cl)c3)C(=O)[C@@H]21,-13%,-5%,-2%,-1%,11µM*,i
CCN(CC)c1nc(-c2ccccn2)nc(-c2ccccc2)c1C#N,4.5µM*,-36%,-26%,-16%,?,?
O=C[C@H](O)[C@@H](O)[C@H](O)[C@H](O)CO,nt,nt,nt,nt,nt,i
CC(C)(C)N(Cc1ccc2c(c1)OCO2)C(=O)/C=C\S(=O)c1ccccc1 (stereo unspecified),16µM*,18µM*,-26%,13µM*,11µM*,?
O=C1NC2(CCC3(CC2)OCCO3)NN1c1ccccc1,-22%,-26%,6.5µM*,7.3µM*,-3%,i
Cc1ccc(CNC(=O)c2cc(S(=O)(=O)N3CCCCCC3)cn2C)cc1,1%,-7%,nt,nt,-16%,i
O=C(CCN1CCOCC1)c1ccc(N2CCCCC2)cc1,?,-99%,-29%,-2%,14µM*,?
C[N+]1(C)[C@@H]2C[C@@H](OC(=O)C(O)(c3cccs3)c3cccs3)C[C@H]1[C@@H]1O[C@@H]12,3%,nt,nt,nt,nt,nt
CON(C)C(=O)CCN(C(=O)OC(C)(C)C)c1ccccc1,0%,0.56µM*,11%,2%,27%,i
Fc1ccc(-n2ncc3c(NCCCn4ccnc4)ncnc32)cc1,13%,-15%,nt,nt,-12%,i
COCCNC(=S)N=Nc1c(O)[nH]c2ccc([N+](=O)[O-])cc12,1%,17%,3%,26µM*,7%,?
